Activity remaining data for 35 compounds are collected here from PubChem BioAssay.

The source made the active and inactive calls. The rule behind the calls is not given here.

For the test, the system named is Aerobactin synthetase IucA (Klebsiella pneumoniae hvKP1). The experiment in a line: Biochemical IucA enzyme inhibition primary screen of the Spectrum library (AID 1346200).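 Note: 100% = wells without compound and 0% = wells lacking enzyme.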 Particulars: malachite green pyrophosphate, A620, at 8 µM, stronger effect = lower value.
As to `CC1=CC2C(CC1=O)C(C)=CCC2C(C)C` (stereo not given), the activity remaining is 104% (inactive).

As to `CO[C@H]1O[C@H](CO)C(O[C@@H]2OC(C(=O)O)[C@@H](O[C@H]3O[C@H](COS(=O)(=O)O)C(O[C@@H]4OC(C(=O)O)[C@@H](O[C@H]5O[C@H](CO)C(O[C@@H]6OC(C(=O)O)[C@@H](O[C@H]7O[C@H](COS(=O)(=O)O)C(O[C@@H]8OC(C(=O)O)=C[C@H](O)C8OS(=O)(=O)O)[C@H](O)[C@H]7NC(C)=O)[C@H](O)[C@H]6O)[C@H](O)[C@H]5NC(C)=O)[C@H](O)[C@H]4O)[C@H](O)[C@H]3NC(C)=O)[C@H](O)[C@H]2O)[C@H](O)[C@H]1NC(C)=O` (stereo not given in full), the activity remaining was 92.9% (inactive).

Consider `CCN(CC)C(=O)c1cccc(C)c1`, for which the activity remaining was 112% (inactive). As for `CC1(C)CC2C1CCC1(C)OC1CCC2(C)O` (stereo not given), the figure is 120% (inactive). Next, `COC(=O)C(O)c1ccccc1` (stereo not given): 108% (inactive); `CC(=O)O[C@H]1CC[C@@]2(C)C(=CC(=O)C3C4CCC(C(C)CCCC(C)C)[C@@]4(C)CCC32)C1` (stereo not given in full): 123% (inactive); `COc1cnc(NS(=O)(=O)c2ccc(N)cc2)nc1`: 113% (inactive). Next, `Oc1ccc2c(c1)OCC1(O)Cc3cc(O)c(O)cc3C21` (stereo not given): 91.6% (inactive); `COc1ccc([C@@H](C)C(=O)c2ccc(O)cc2O)cc1`: 118% (inactive); `CCCc1c(OCCCCc2nn[nH]n2)ccc(C(C)=O)c1O`: 112% (inactive). In the case of `CC(=O)O[C@H]1C[C@@H](OC(C)=O)C(C)(C)C2CC(=O)[C@]3(C)C(CC[C@@]4(C)[C@H](c5ccoc5)OC(=O)[C@H]5O[C@]543)[C@]21C` (stereo not given in full), the activity remaining was 107% (inactive). Next, `C=C[C@@](C)(O)CCC1C(=C)C[C@H](OC(C)=O)C2C(C)(C)CCCC12C` (stereo not given in full): 118% (inactive). Next, `O=C(O)/C=C/C=C/c1ccccc1`: 103% (inactive); `O=c1[nH]c(=O)n(C2C[C@H](O)[C@@H](CO)O2)cc1C(F)(F)F` (stereo not given in full): 108% (inactive). Next, `CC(C)c1c(O)c(-c2cc3c(c(C(C)C)c2O)CCC2C(C)(C)CCC[C@]32C)cc2c1CCC1C(C)(C)CCC[C@]21C` (stereo not given in full): 102% (inactive). On to `COc1cccc(/C=C/C(=O)O)c1C(C)C`, for which the activity remaining was 122% (inactive).

In the case of `COC(=O)Nc1nc2ccc(Sc3ccccc3)cc2[nH]1`, the activity remaining was 114% (inactive).

On to `NCCCC(O)(P(=O)(O)O)P(=O)(O)O`, for which the activity remaining was 112% (inactive). Next, `Nc1nc(=S)c2[nH]cnc2[nH]1`: 121% (inactive); `O=C(O)c1ccccc1C(=O)Nc1ccc(S(=O)(=O)Nc2nccs2)cc1`: 98.2% (inactive); `CC[C@]1(O)CC2CN(CCc3c([nH]c4ccccc34)[C@@](C(=O)OC)(c3cc4c(cc3OC)N(C=O)[C@H]3[C@@](O)(C(=O)OC)[C@H](OC(C)=O)[C@]5(CC)C=CCN6CC[C@]43[C@@H]65)C2)C1` (stereo not given in full): 82.4% (inactive). Next, `COC(=O)[C@]1(C)CCC[C@]2(C)c3ccc(C(C)C)cc3C(=O)CC12` (stereo not given in full): 89.3% (inactive); `C[C@]12C=CC(=O)C=C1CCC1C2C(=O)C[C@@]2(C)C1CC[C@]2(O)C(=O)CO` (stereo not given in full): 101% (inactive); `CCC(C)C(=O)O[C@@H]1C[C@@]2(C)[C@H](c3ccoc3)OC(=O)CC23OC2(C)OC34[C@H](OC(=O)C(C)C)[C@@]3(O)[C@@H](OC(=O)C5(C)OC5C)[C@@]5(C)C[C@]3(O)[C@@](C)([C@H]5CC(=O)OC)C14O2` (stereo not given in full): 112% (inactive). As for `CCOc1ccc(C(=O)c2ccc(O)c(O)c2O)cc1`, the figure is 110% (inactive). Turning to `COc1ccc2c(c1)OCC(Cc1ccc(OC)c(OC(C)=O)c1)C2=O` (stereo not given), the activity remaining was 113% (inactive). Next, `COc1ccc(CCC(=O)c2c(O)cc(O[C@@H]3O[C@H](CO)C(O)[C@H](O)C3O[C@@H]3O[C@@H](C)[C@H](O)[C@@H](O)[C@H]3O)cc2O)cc1O` (stereo not given in full): 109% (inactive); `Cc1ccc2c(Cl)cc(Cl)c(O)c2n1`: 85.6% (inactive). As for `COc1cccc(O)c1O`, the figure is 110% (inactive); as for `CN1CCC(=C2c3ccccc3CCc3sccc32)CC1`, 123% (inactive). Regarding `COc1ccc(C2Sc3ccccc3N(CCN(C)C)C(=O)C2OC(C)=O)cc1` (stereo not given), the activity remaining is 114% (inactive). Next, `Cc1ccc(C(=O)C(C)CN2CCCCC2)cc1` (stereo not given): 113% (inactive). As for `O=c1cc(-c2ccccc2)oc2cccc(O)c12`, the figure is 99.1% (inactive); as for `COc1c2c(cc3occ(-c4ccc5c(c4)OCO5)c(=O)c13)OC(C)(C)C=C2`, 111% (inactive); as for `COc1c(Cl)ccc(Cl)c1C(=O)O`, 108% (inactive).
